In PubChem BioAssay (Tox21):
Several values for one entry are separate records, joined by “and”; a condition that tells them apart may be missing. Equal values may be shown once. Inconclusive results are not listed. Activity calls are given as the source filed them. Unless noted, calls follow the shape of the dose curve; as a rule, active = well fitted curve in the direction sought with a large enough effect in the repeat runs; inconclusive = weak or mixed curves; inactive = no such curve, though single readings can be large; an effect the other way counts as inactive or inconclusive.

Legend:
[1] = qHTS assay to identify small molecule antagonists of the glucocorticoid receptor (GR) signaling pathway - cell viability counter screen (AID 720693); also: nearly all actives have a fitted effect of over 55% in size
[2] = qHTS assay for identifying genotoxic compounds that show differential cytotoxicity against isogenic chicken DT40 cell lines with known DNA damage response pathways - wild type cell line (AID 743012); also: nearly all actives have a fitted effect of over 60% in size; also: potency is read from the fitted curve at half-maximal effect
In short: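 Cytotoxicity in repair-proficient parental chicken DT40 cells serves as the comparator for Rad54/Ku70- and Rev3-deficient lines. Cells were exposed to compounds for 40 h at 37 C/5% CO2, and ATP-based luminescence (CellTiter-Glo) measured viability.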

[3] = qHTS assay for identifying genotoxic compounds that show differential cytotoxicity against isogenic chicken DT40 cell lines with known DNA damage response pathways - Rad54/Ku70 mutant cell line (AID 743015); also: nearly all actives have a fitted effect of over 60% in size; also: potency is read from the fitted curve at half-maximal effect
[4] = qHTS assay to identify small molecule antagonists of the androgen receptor (AR) signaling pathway - cell viability counter screen (AID 743033; also: nearly all actives have a fitted effect of over 45% in size)
[5] = molecular target: Androgen receptor (Homo sapiens) (UniProt P10275); assay: qHTS assay to identify small molecule antagonists of the androgen receptor (AR) signaling pathway (AID 743035; active = well fitted inhibition curve with a large enough effect in the signal ratio in the repeat runs, not every such curve was filed as active; the % refers to the signal ratio; also: potency is read from the fitted curve at half-maximal effect)
Sequence of Androgen receptor (Homo sapiens) (P10275 whole entry, looked up): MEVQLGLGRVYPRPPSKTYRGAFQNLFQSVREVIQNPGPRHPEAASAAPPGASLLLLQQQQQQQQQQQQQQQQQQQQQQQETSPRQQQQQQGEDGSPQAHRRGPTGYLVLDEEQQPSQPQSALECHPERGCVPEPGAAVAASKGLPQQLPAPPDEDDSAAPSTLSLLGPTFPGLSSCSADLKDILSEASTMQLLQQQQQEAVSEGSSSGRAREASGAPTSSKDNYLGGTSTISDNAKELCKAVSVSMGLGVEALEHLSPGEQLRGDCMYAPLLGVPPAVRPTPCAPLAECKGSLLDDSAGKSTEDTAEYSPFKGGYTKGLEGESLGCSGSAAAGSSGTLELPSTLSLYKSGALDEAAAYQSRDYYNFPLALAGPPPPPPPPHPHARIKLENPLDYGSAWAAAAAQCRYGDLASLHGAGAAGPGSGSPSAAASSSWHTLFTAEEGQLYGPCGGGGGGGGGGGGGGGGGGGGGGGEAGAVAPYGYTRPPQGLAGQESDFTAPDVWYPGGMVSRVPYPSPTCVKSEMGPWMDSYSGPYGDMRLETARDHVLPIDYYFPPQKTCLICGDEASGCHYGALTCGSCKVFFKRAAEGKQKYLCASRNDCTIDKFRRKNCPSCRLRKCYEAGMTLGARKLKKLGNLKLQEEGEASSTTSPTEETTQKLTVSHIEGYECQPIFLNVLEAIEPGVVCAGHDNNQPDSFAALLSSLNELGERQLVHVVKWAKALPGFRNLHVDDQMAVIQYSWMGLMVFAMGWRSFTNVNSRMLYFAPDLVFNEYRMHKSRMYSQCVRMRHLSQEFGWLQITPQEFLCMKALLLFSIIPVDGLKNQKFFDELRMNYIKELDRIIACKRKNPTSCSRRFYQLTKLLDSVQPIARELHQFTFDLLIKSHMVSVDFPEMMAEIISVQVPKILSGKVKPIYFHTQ
In short: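 Steps: seed AR-UAS-bla GripTite HEK293 cells, incubate 4 h at 37C; pin in test compound, then add agonist R1881; incubate 16 h at 37C; add LiveBLAzer B/G FRET substrate, 2 h at room temperature; read fluorescence.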

[6] = molecular target: Androgen receptor (Homo sapiens) (UniProt P10275); assay: qHTS assay to identify small molecule agonists of the androgen receptor (AR) signaling pathway (AID 743036; active = well fitted activation curve with a large enough effect in the signal ratio in the repeat runs, with a control signal flat, not every such curve was filed as active; the % refers to the signal ratio)
In short: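 Fluorescence from a beta-lactamase FRET substrate served as read-out in AR-UAS-bla GripTite HEK293 cells. Cells were treated with DMSO-dissolved compounds for 16 h at 37C, then with LiveBLAzer B/G substrate for 2 h at room temperature.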

[7] = molecular target: Androgen receptor (Homo sapiens) (UniProt P10275); assay: qHTS assay to identify small molecule agonists of the androgen receptor (AR) signaling pathway using the MDA cell line (AID 743040; also: nearly all actives have a fitted effect of over 20% in size)
In short: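 Luciferase read-out, ONE-Glo, 30 min RT. Cells: MDA-kb2 AR-luc, MMTV promoter with AR and GR response elements. Compound exposure 16 h, 37C, 0% CO2, after 5 h pre-incubation. qHTS agonist mode.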

[8] = qHTS assay to identify small molecule antagonists of the androgen receptor (AR) signaling pathway using the MDA cell line - cell viability counter screen (AID 743041; also: nearly all actives have a fitted effect of over 45% in size; also: potency is read from the fitted curve at half-maximal effect)
In short: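 Cytotoxicity counter screen: MDA-kb2 AR-luc cells, compound + R1881, 16 h, 37C, 0% CO2; CellTiter-Fluor added at 15.5 h, fluorescence read after 30 min.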

[9] = molecular target: Androgen receptor (Homo sapiens) (UniProt P10275); assay: qHTS assay to identify small molecule antagonists of the androgen receptor (AR) signaling pathway using the MDA cell line (AID 743042; also: nearly all actives have a fitted effect of over 55% in size; also: potency is read from the fitted curve at half-maximal effect)
In short: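 MDA-kb2 breast carcinoma cells carrying MMTV-luciferase (AR/GR responsive) were co-treated with compounds and the agonist R1881 for 16 h at 37C. Inhibition read as ONE-Glo luminescence; CellTiter-Fluor fluorescence measured in parallel for cytotoxicity.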

[10] = qHTS assay for identifying genotoxic compounds that show differential cytotoxicity against isogenic chicken DT40 cell lines with known DNA damage response pathways - Rev3 mutant cell line (AID 743014); also: nearly all actives have a fitted effect of over 55% in size; also: potency is read from the fitted curve at half-maximal effect

Measured: Potency

CNC(=O)O/N=C(/CSC)C(C)(C)C
not listed: [10]
inactive: all other assays above

Cn1c(CCCC(=O)O)nc2cc(N(CCCl)CCCl)ccc21
inactive: [1] | [4] | [8]
active: [2] 26.6 µM | [10] 3.35 µM

CC(C)N(Cc1ccccc1)C(=O)C(C)(C)C
active: [2] 61.1 µM | [10] 68.6 µM
not listed: [3]
inactive: all other assays above

CN1COCN(Cc2cnc(Cl)s2)/C1=N\[N+](=O)[O-]
inactive: [1] | [2] | [3] | [4] | [8]

ClCCCCCCCl
inactive: [1] | [2] | [10] | [3] | [4] | [8]

O=C(O)C(Cl)Br (centres undefined)
inactive: [1] | [2] | [10] | [3] | [4] | [8]

CON(C)C(=O)Nc1ccc(Br)cc1
inactive: [1] | [2] | [10] | [3] | [4] | [8]

COC(=O)[C@@H](N)CCCN/C(N)=N/[N+](=O)[O-]
inactive: [1] | [2] | [10] | [3] | [8]

Cc1ccc(S(=O)(=O)N[C@@H](CCCCN)C(=O)CCl)cc1
inactive: [1] | [7]
active: [2] 5.96 µM | [10] 10.6 µM | [3] 10.6 µM | [5] 21.3 µM | [8] 21.1 µM | [9] 23.7 µM

CCCCCCC(=O)CCCCCC/C=C/C[C@@H](O)[C@H](O)[C@@](N)(CO)C(=O)O
inactive: [1] | [4] | [8]
active: [2] 23.7 nM and 10.6 nM | [10] 21.1 nM and 11.9 nM | [3] 26.6 nM and 13.3 nM

CCCCCCCCSC(=O)Oc1cc(Cl)nnc1-c1ccccc1
inactive: [1] | [4] | [8]
active: [2] 54.5 µM | [10] 54.5 µM

CCOC(=O)Nc1cccc(OC(=O)Nc2ccccc2)c1
inactive: [1] | [2] | [3] | [4] | [8]

CCN(CCO)CCn1c(Cc2ccccc2)nc2c1c(=O)n(C)c(=O)n2C
inactive: [1] | [2] | [10] | [3] | [4] | [8]

CS(=O)(=O)c1ccc(C(=O)C2C(=O)CCCC2=O)c(Cl)c1COCC(F)(F)F
inactive: [1] | [2] | [3] | [4] | [8]

[O-][Br+2]([O-])O
inactive: [1] | [2] | [3] | [4] | [7] | [9]

C#CCOC(=O)/C=C(C)/C=C/CC(C)CCCC(C)C (centres undefined)
inactive: [1] | [2] | [10] | [4] | [8]

Nc1c(Cl)c(F)nc(OCC(=O)O)c1Cl
not listed: [5] | [6] | [10]
inactive: all other assays above

COC1=CC(=O)O[C@@H](/C=C/c2ccccc2)C1
inactive: [1] | [2] | [3] | [4] | [8]

Cc1ccc(Cl)c(O)c1
inactive: [1] | [2] | [10] | [3] | [4] | [8]

CC(C)(O)C(Cl)(Cl)Cl
inactive: [1] | [2] | [10] | [4] | [8]

c1cncc([C@@H]2CCCCN2)c1
inactive: [1] | [2] | [3] | [4] | [8]

CC(C)c1ccc(O)cc1
inactive: [1] | [2] | [10] | [4] | [8]

CCOC(=O)C(Cl)Cc1cc(-n2nc(C)n(C(F)F)c2=O)c(F)cc1Cl (centres undefined)
active: [2] 54.5 µM | [10] 61.1 µM | [3] 54.5 µM
inactive: [1] | [4] | [8]

Cn1c(N)nc2c3cccnc3ccc21
inactive: [1] | [2] | [3] | [4] | [8]

O=C(Cl)/C=C/C(=O)Cl
not listed: [5] | [10]
inactive: all other assays above

Cc1ccc2c(c1)C1CN(C)CCC1N2 (centres undefined)
inactive: [1] | [2] | [3] | [4]

CCOC(=O)CCl
inactive: [1] | [2] | [10] | [3] | [4] | [8]

[P]#[In]
inactive: [1] | [2] | [3] | [4] | [8]

C=CC1(C)OC(=O)N(c2cc(Cl)cc(Cl)c2)C1=O (centres undefined)
active: [3] 61.1 µM
inactive: [1] | [2] | [4] | [8]

CC(C)(C1CCC(O)CC1)C1CCC(O)CC1 (centres undefined)
inactive: [1] | [2] | [3] | [4] | [8]

O=C(CCl)NCO
inactive: [1] | [2] | [10] | [3] | [8]

CC(=O)CN(CC(C)=O)N=O
inactive: [1] | [2] | [10] | [3] | [4] | [8]

CCNc1nc(Cl)nc(NC(C)(C)C)n1
not listed: [3] | [5]
inactive: all other assays above

NC(=O)CS(=O)C(c1ccccc1)c1ccccc1 (centres undefined)
inactive: [1] | [2] | [10] | [3] | [4] | [8]

NCC1(CC(=O)O)CCCCC1
inactive: [1] | [2] | [10] | [3] | [8]

CCN(CCO)CCO
inactive: [1] | [2] | [3] | [4] | [8]
